Screens deposited in PubChem BioAssay by National Center for Advancing Translational Sciences (NCATS).
The list is not random: actives were taken first. Their share in the collection is about 2.5%.
HTT-AS act = activators of huntingtin-antisense promoter activity | HEK293 HTT-AS promoter firefly luciferase reporter, 24 h; response scale: percent change from vehicle, -100% = no light | Potency, µM (titrated, usually from 57.5 µM), for the others: at the top dose activity change, positive = activation, most hits filed as activators | actives 0.24% (n = 48,000); also: potency is read from the fitted curve at half-maximal effect; nearly all actives have a fitted effect of over 55% in size
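HEK293 cells carrying firefly luciferase reporters were seeded at 2,500 per well in Opti-MEM and cultured for 24 h. They were then treated with compounds at up to 57.5 uM final for 24 h at 37 degrees C before Dual-Glo luminescence readout.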
OvCa metastasis = inhibitors of ovarian cancer cell adhesion and invasion in omental model; actives 0.1% (n = 46,000); SKOV3ip1-GFP adhesion/invasion on 3D omental model, fluorescence; AID 1963576; Potency, µM (series often up to 45.8 µM), for the others: at the top dose activity change, negative = inhibition, most hits filed as inhibitors;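 also: potency is read from the fitted curve at half-maximal effect; plate controls were DMSO wells for no effect and tomatine positive control wells for full effect; nearly all actives have a fitted effect of over 65% in size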
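qHTS, 4-pt dose (0.36-46 umol/L); SKOV3ip1-GFP, 1,200 cells/well, no FBS; primary omental fibroblast/mesothelial co-culture 48 h pre-grown; 2 h RT + 16 h 37 C; PBS wash, 4% PFA; GFP count 488/509 nm.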
HTT prom inh = inhibitors of huntingtin promoter activity. HEK293 HTT promoter firefly luciferase reporter, 24 h. AID 1508623. actives 0.93% (n = 48,000). Potency, µM (top dose mostly 57.5 µM), without a hit: top-dose activity change, negative = inhibition, actives largely listed as inhibitors; also: potency is read from the fitted curve at half-maximal effect; nearly all actives have a fitted effect of over 50% in size
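HEK293 cells carrying firefly luciferase reporters were seeded at 2,500 per well in Opti-MEM and cultured for 24 h. They were then treated with compounds at up to 57.5 uM final for 24 h at 37 degrees C before Dual-Glo luminescence readout.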
GALK inhibitor = inhibits human galactokinase; recombinant GALK, Kinase-Glo ATP luminescence, 1 h; 44,000 tested, under 10 active; P51570; AID 1347072; Potency, µM (highest dose often 57.5 µM), for the others: top-dose activity, negative = inhibition, hits mostly inhibitors;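 also: plate controls were full GALK reaction for no effect and reaction lacking GALK for full effect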
Target sequence (P51570 whole entry, looked up): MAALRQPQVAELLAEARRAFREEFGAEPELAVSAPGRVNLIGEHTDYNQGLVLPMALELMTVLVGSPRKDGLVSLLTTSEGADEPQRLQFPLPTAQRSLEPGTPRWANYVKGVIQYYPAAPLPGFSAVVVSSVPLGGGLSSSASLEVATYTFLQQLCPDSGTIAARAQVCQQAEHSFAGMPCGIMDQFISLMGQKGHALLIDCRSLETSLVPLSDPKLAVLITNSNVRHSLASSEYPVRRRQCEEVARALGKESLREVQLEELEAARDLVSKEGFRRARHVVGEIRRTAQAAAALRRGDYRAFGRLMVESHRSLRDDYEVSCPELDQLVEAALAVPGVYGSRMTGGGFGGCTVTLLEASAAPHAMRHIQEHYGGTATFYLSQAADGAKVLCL
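5 nM GALK; 35 uM ATP; 100 uM D-galactose; 20 mM HEPES pH 8.0, 5 mM MgCl2, 60 mM NaCl, 1 mM DTT, 0.01% BSA; 1 h RT; Kinase-Glo Plus luminescence.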
TSG101-PTAP inh = blocks PTAP binding to human TSG101, validation. 44,000 tested, under 10 active. Potency, µM (doses to about 115 µM), usual class: inhibitors. AID 1347069. Fluorescence polarization, FITC-PTAP peptide/Tsg101, 20 min; also: potency is read from the fitted curve at half-maximal effect; 0% is about no effect
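Steps: Tsg101 binding domain (10 uM final) in HEPES pH 7.5/NaCl/Tween 20/EDTA/TCEP; add compound; add FITC-PTAP peptide (50 nM final); incubate 20 min r.t.; read polarization.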
NTMT1 inhibitor = inhibitors of human N-terminal methyltransferase NTMT1; NTMT1 MTase-Glo SAH luminescence, purified enzyme; Potency, µM (doses to about 114 µM), without a hit: at the top dose activity change, negative = inhibition, most hits filed as inhibitors; actives 2.5% (n = 59,000); AID 1645870;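 also: potency is read from the fitted curve at half-maximal effect; plate controls were DMSO vehicle for no effect and no enzyme for full effect; nearly all actives have a fitted effect of over 65% in size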
The depositor's hits bear a star; i = inactive; u = inconclusive; x = no result given; ! = not active in a repeat; [ ] = remark or other dose. Calls follow the shape of the dose curve; as a rule, active = well fitted curve in the direction sought with a large enough effect; inconclusive = small, poorly fitted or top-dose-only effect, or another doubt; inactive = no such curve, though single readings can be large; an effect the other way counts as inactive or inconclusive.

SMILES	HTT-AS act	OvCa metastasis	HTT prom inh	GALK inhibitor	TSG101-PTAP inh	NTMT1 inhibitor
Cc1cn([C@H]2C[C@H](O)[C@@H](CO)O2)c(=O)nc1N	x	x	x	x	x	16.1%
CCOC(=O)c1ccc2c(c1)c(C(C)=O)c(C)n2-c1ccc(OC)cc1	x	x	x	x	x	-2.4%
O=c1c(O)c(-c2ccc(O)c(O)c2)oc2cc(O)cc(O)c12	-6.5%	-5.7%	-12.1%	x	x	u
Clc1cccc(-n2ncc3c(NCCCN4CCOCC4)ncnc32)c1	2.8%	u	-7.8%	2.0%	i	50.1µM*
Fc1cc(Nc2nc(-c3ccncc3)nc3ccccc23)ccc1-c1cc(F)c(F)c(F)c1	x	x	x	x	x	-1.4%
CCCc1[nH]nc2c1C(c1cc(Cl)cc(Cl)c1O)C(C#N)=C(N)O2 (configuration not stated)	x	x	x	x	x	-2.3%[57.5 µM]
CCCCOC(=O)c1ccc(NC(=O)c2cc(=O)c3ccccc3o2)cc1	0.0%	3.5%	-16.8%	-1.8%	i	u
Cc1ccc(N2C(=O)N(Cc3cccc(Cl)c3)c3ccccc3S2(=O)=O)cc1	-27.1%	19.3%	u	-1.4%	i	-24.8%
C1=C/COCc2cc(ccc2OCCN2CCCC2)Nc2nccc(n2)-c2cccc(c2)COC/1	x	x	x	x	x	25.1µM*
COc1ccc(C(CC(=O)Nc2ccc(F)c(Cl)c2)N2Cc3ccccc3C2=O)cc1OC (configuration not stated)	-28.8%	7.0%	-24.5%	1.6%	i	89.1µM*
CCN(CC)CCOc1ccc(Cc2ccccc2)cc1	5.4%	-5.9%	-2.8%	x	x	31.6µM*!
Fc1cccc(CNc2ncnc3ccc(-c4cccc(Cl)c4)cc23)c1	x	x	x	x	x	-2.6%
CNC(=O)c1c[nH]c2ccc(S(=O)(=O)Nc3cccc(Cl)c3C)cc2c1=O	-49.6%	i	-20.8%	1.4%	i	-1.8%
Cc1cc(N2CCN(c3cccc(C)c3C)CC2)n2cnnc2n1	-17.1%	i	-6.8%	0.3%	i	89.1µM*
Oc1cccc(-c2c3nc(c(-c4cccc(O)c4)c4ccc([nH]4)c(-c4cccc(O)c4)c4nc(c(-c5cccc(O)c5)c5ccc2[nH]5)CC4)C=C3)c1	-26.9%	x	u	x	x	22.4µM*
O=S(=O)(Nc1nc2ccccc2s1)c1ccc(NCc2ccc(Br)cc2O)cc1	x	x	x	x	x	28.2µM*
COc1cc(NC(=O)c2ccc(-c3nc(COc4ccccc4)c(C)o3)cc2)cc(OC)c1	-47.8%	-8.2%	14.1µM*	-0.9%	i	4.8%
CC1(C)CC[C@]2(C(=O)OC3OC(CO)C(O)C(O)C3O)CC[C@]3(C)C(=CCC4[C@@]5(C)CC[C@H](OC6OC(C(=O)O)C(O)C(OC7OC(CO)C(O)C(O)C7O)C6O)C(C)(C)C5CC[C@]43C)C2C1 (some centres not stated)	x	x	x	x	x	12.9%[12.6 µM]
Cc1ccc(-n2ncc3c(NCCO)ncnc32)cc1Cl	u	0.5%	61.9%	3.4%	i	35.5µM*
Clc1cccc(CSc2nc3ncc(Br)cc3[nH]2)c1	x	x	x	x	x	-0.2%[57.5 µM]
Cc1cc2c(s1)c1cnn(Cc3ccc(Cl)cc3)c(=O)c1n2C	x	x	x	x	x	89.1µM*
COc1ccc2cc3cc(C(=O)N4CCN(c5cccc(C(F)(F)F)c5)CC4)sc3nc2c1	-14.8%	10.7%	-14.2%	1.0%	i	5.6%
C=C1CC2C3(C)C(OC(C)=O)CC(=O)OC(C)(C)C3C(O)C(OC(C)=O)C2(C)C2C(=O)OC(C)C(=O)C12C (configuration not stated)	x	x	x	x	x	11.4%[29.8 µM]
COc1cc(OC)cc(C(=O)Nc2ccc3c(c2)OCCO3)c1	u	i	50.8%	2.9%	i	31.6µM*
CCC(O)C(C)C1CCC(C(C)C(=O)O)O1 (configuration not stated)	x	x	x	x	x	10.5%[57.5 µM]
Cc1ccc(-c2ncn(-c3ccc(Nc4nccc(-c5cccc(N6CCOCC6)c5)n4)cc3)n2)cn1	1.22µM*	-15.7%	68.5%	x	x	-8.4%
